In the library only some 3.8% were active in any assay of this set; here they are far more common.
TGFb SMAD3 inh = TGF-b pathway inhibition | HepG2 CAGA-GFP TGF-b/SMAD3 reporter, GFP fluorescence, 18 h; TGF-beta stimulated, 500 pg/mL final | Potency, µM (highest dose often 46.1 µM), hits mostly inhibitors | hit rate 1.2% among 410,000 | AID 588855; note: nearly all actives have a fitted effect of over 65% in size
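Cell-based qHTS in HEPG2 carrying a CAGA-GFP Smad reporter; compounds added before 500 pg/mL final TGF-beta, 18 h incubation at 37 degrees C, GFP fluorescence quantified per cell by imaging cytometry.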
HepG2 viability = counter-screen for TGF-b inhibitors: cytotoxicity in HepG2 cells | HepG2 CAGA-GFP viability, ATP luminescence, 18 h | Potency, µM (titrated, usually from 46.1 µM), usual class: cytotoxic | hit rate 0.76% among 410,000 | AID 588856
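HepG2 CAGA-GFP cells (1000/well, DMEM with 1% FBS) received compound, then TGF-beta at 500 pg/mL final, and were incubated 18 hours at 37 degrees C. Viability was read by CellTiter-Glo luminescence. Media-only wells were set as complete cell-killing and DMSO as no toxicity.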
HT1080NT lethal = kills 2HG-producing HT-1080-NT fibrosarcoma cells | HT-1080-NT fibrosarcoma viability, CellTiter-Glo ATP luminescence, 48 h | Potency, µM (doses to about 46.1 µM), actives largely listed as cytotoxic | hit rate 1.6% among 360,000 | AID 686970;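 note: NT is the 2HG producing partner of a matched IDH1 knockdown line; nearly all actives have a fitted effect of over 55% in size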
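Read-out is CellTiter-Glo luminescence after 10 minutes at room temperature, following 48 hours' compound treatment of HT-1080-NT cells (750 cells/well, RPMI, 5% FBS, 37 degrees C).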
HT1080 IDH1KD tx = HT-1080 IDH1 knockdown cell toxicity (counter line). HT-1080 IDH1 knockdown viability, ATP luminescence, 48 h. Potency, µM (top dose mostly 46.1 µM), hits mostly cytotoxic. hit rate 2% among 360,000. AID 686971
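Assay cells: HT-1080 with IDH1 knockdown, 750 per well, RPMI/5% FBS. Exposure: 48 h at 37 °C following 2 h pre-incubation. Read: CellTiter-Glo luminescence; fitted concentration-response, curve class assigned.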
ATXN2 expr inh = reduces ATXN2 reporter expression in HEK-293 cells. AID 1745845. hit rate 0.72% among 360,000. HEK-293 ATXN2-luciferase reporter, luminescence, 24 h. Potency, µM (highest dose often 57 µM), hits mostly inhibitors; note: nearly all actives have a fitted effect of over 55% in size
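qHTS (up to 57 uM final) was run with 24 h compound exposure of reporter cells at 37 °C. Each well was multiplexed: SteadyGlo luminescence measured ATXN2-luciferase expression after a fluorogenic Gly-Phe-AFC viability readout (25 uM final).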
S2 tox = reduces viability in counter-screen for ATXN expression inhibitors. Potency, µM (doses to about 56.7 µM), usual class: cytotoxic. hit rate 0.49% among 400,000. S2 cells (HEK-293 line with an ATXN2-luciferase reporter) viability, CellTiter-Fluor protease fluorescence, 24 h; note: nearly all actives have a fitted effect of over 40% in size
Numbers stand for hits; . = inactive; ? = inconclusive; / = no result shown; ! = a repeat was not active; [ ] = remark or other dose. Calls come from the whole dose curve; as a rule, active = well fitted curve in the direction sought with a large enough effect; inconclusive = small, poorly fitted or top-dose-only effect, or another doubt; inactive = no such curve, though single readings can be large; an effect the other way counts as inactive or inconclusive.

SMILES	TGFb SMAD3 inh	HepG2 viability	HT1080NT lethal	HT1080 IDH1KD tx	ATXN2 expr inh	S2 tox
COc1ccc(S(=O)(=O)c2cn(C)c3cc(N4CCOCC4)c(F)cc3c2=O)cc1	?	.	/	/	/	/
CC(=O)Nc1ccc(C2Nc3c(C)cc(C)cc3-c3cc(C)nn32)cc1 (stereo not given)	.	.	/	/	.	.
CCC(C)NCCOCCOc1ccc(Cl)c2ccccc12 (stereo not given)	?	.	16µM	21µM	.[11.3 µM]	?
CCCCOc1cccc(C(=O)Nc2ccc(NC(=O)c3cccs3)cc2)c1	.	.	21µM	15µM	?	18µM
CCN(CC)S(=O)(=O)c1cc(NC(=O)CN2C(=O)NC(C)(c3ccccc3)C2=O)ccc1C (stereo not given)	.	.	.	?	.	.
COc1ccc(NC(=O)C(=O)NCC2CCCN2S(=O)(=O)c2ccc(C)cc2)cc1 (stereo not given)	?	.	0.21µM	0.052µM	.	?
COc1ccc2c(C)cc(SCC(=O)NC3CCCC3)nc2c1	?	.	.	.	/	.
CN[C@H]1C[C@H]2c3[nH]c4ccc(-c5ccc(OC)cc5)cc4c3CCN2C(=O)[C@H]1[C@H](C)O	16µM	14µM	8.2µM	13µM	18µM	?
O=C(c1ccc(S(=O)(=O)N2CCCCCC2)cc1)N1CCN(Cc2ccccc2)CC1	.	.	.	.	.	.
COc1ccc(/C=C/C(=O)Nc2ccc3nc4c(c(Nc5ccc(OC)c(OC)c5)c3c2)CCCC4)cc1	4.5µM	5µM	/	/	/	/
COc1ccc(C2Nc3ccccc3C(=O)N2c2ccc(Cl)cc2)cc1COc1ccc(NC(C)=O)cc1 (stereo not given)	.	.	/	/	/	/
Cc1ccc2sc(N(CCCN(C)C)C(=O)c3ccc(Br)s3)nc2c1C	?	13µM	21µM	13µM	20µM	/
C/C(=N\NC(=O)C1CCCN(S(=O)(=O)c2ccccc2)C1)c1ccccn1 (stereo not given)	.	.	?	?	8.9µM	?
Oc1ccc(Cl)cc1/C=C/c1ccc2cccc(O)c2n1	?	.	?	20.6µM	.	?
CCO[C@@H]1O[C@H](C(COCc2ccccc2)OCc2ccccc2)[C@H](OCc2ccccc2)[C@H]1O (stereo not given in full)	/	/	/	/	.	.
Cc1ccc(C(=O)N2CCCN(c3nc4cc5c(cc4cc3C#N)OCO5)CC2)cc1	.	.	?	21µM	.	.
COc1ccc(C(=O)Nc2cccc(-c3cc4ccccc4oc3=O)c2)cc1[N+](=O)[O-]	?	.	16µM	?	.	.
CCc1ccc(-n2c(SCc3cccc(F)c3)nc3[nH]ncc3c2=O)cc1	?	20µM	/	/	?	?
COc1cccc(/C=N/Nc2nc3ccccc3[nH]2)c1O	3.2µM	.	?	12µM	/	?
CCOc1ccc2nc(NC(=O)Nc3ccccc3)sc2c1	.	.	.	.	.	.
CCOc1cc2sc(N3CCC(C(=O)Nc4ccccc4Cl)CC3)nc2cc1Br	.	.	/	/	.	.
Cc1cc(Cl)ccc1NS(=O)(=O)c1ccc2c(c1)CC(C)N2C(=O)C1CCC1 (stereo not given)	11µM	.	/	/	.	.
COCC(=O)Nc1cc(C(=O)N2CCc3c(Cl)cccc3C2)c2c(c1)nc(-c1ccncc1)n2C	/	/	/	/	/	.
COc1ccc(C2=NOC(C(=O)NCc3ccco3)C2)cc1 (stereo not given)	.	.	7.1µM	6.3µM	.	.
COc1cccc(Cc2nc3ccccc3nc2SCC(=O)NCc2ccc(C)cc2)c1	.	.	/	/	/	/
SMILES	TGFb SMAD3 inh	HepG2 viability	HT1080NT lethal	HT1080 IDH1KD tx	ATXN2 expr inh	S2 tox
O=C(CSCC(=O)NN=Cc1ccccc1O)NN=Cc1ccccc1O	.	.	?	21µM	?	?
Cc1cccc(NC(=O)c2ccc([N+](=O)[O-])o2)c1C	?	.	23µM	18µM	.	.
Cc1ccc(N(Cc2cccs2)C(=O)c2ccco2)cc1	.	.	/	/	/	/
COc1ccc(Cc2c(C)nc(N)nc2Cl)cc1	.	.	.	.	.	.
Cc1ccc(C(=O)N[C@@H](C)CN2C3=NC[C@H](C(C)C)N3C[C@H]2Cc2ccc(O)cc2)cc1Br	?	.	.	.	?	?
O=C(CN1Cc2ccccc2OC(c2ccccc2)C1)NCc1cccnc1 (stereo not given)	/	/	/	/	/	.
CCN(CC)C(=O)Nc1ccc(OCC(O)CNC(C)(C)C)c(C(C)=O)c1 (stereo not given)	/	/	/	/	.	.
CCOC(=O)C1=C[C@@H](C2CCCCC2)N(S(=O)(=O)c2ccc([N+](=O)[O-])cc2)[C@H]1c1ccccc1	?	.	?	8.2µM	.	?
Cn1nc(C(=O)OCc2ccc(F)cc2)c2ccccc2c1=O	.	.	.	.	.	.
Cc1ccc(NS(=O)(=O)c2ccc3c(c2)CC(C)N3C(=O)C2CCC2)cc1Cl (stereo not given)	?	.	/	/	?	.
NC(=O)CC(NC(=O)Cc1cccc2ccccc12)c1ccc(NC2CC3CCC2C3)c([N+](=O)[O-])c1 (stereo not given)	?	3.5µM	.	.	?	?
COc1ccc(O)c(/C=N/NC(=O)c2cccc(N3CCCC3=O)c2)c1	.	.	?	?	?	.
COC(=O)C1CCN(Cc2ccc3c(c2)CN(C(=O)C2Cc4ccccc4O2)CCO3)CC1 (stereo not given)	/	/	/	/	/	.
Cc1cc(C)c(OCCNCc2ccccc2)c(C)c1	.	.	.	.	.	.
COc1ccc([C@H]2CC(=O)C=C(c3cc(Cl)ccc3OC)C2)cc1	?	.	?	?	.	?
COCCOC(=O)c1[nH]c2c(c1C)C(=O)CC(c1cc(OC)ccc1OC)C2 (stereo not given)	.	.	12µM	12µM	.	.
CCOC(=O)c1nnn(CC(=O)NC(=O)Nc2cccc(CC)c2)c1C(=O)OCC	?	11.2µM!	.	.	.	.
CC(=O)Nc1ccc2[nH]c3ccccc3c2c1	.	.	.	.	.	.
CCOC(=O)C1(Cc2cccc(OC)c2)CCN(C/C=C/c2ccc(OC)cc2)CC1	.	.	13µM	?	?	?
Cc1ccc(Cl)cc1-n1ncc2c(N3CCN(Cc4ccccc4)CC3)ncnc21	.	.	/	/	16µM	18µM
Cc1cc(C)c(NC(=O)Cc2ccc(-n3c(C)nc4cccnc43)cc2)c(C)c1	13µM	.	/	/	/	/
Cc1ccc(Cc2c(C)c(C#N)c3[nH]c4ccccc4n3c2=O)cc1	?	.	.	.	?	.
Cc1ccc2[nH]c(O)c(N=Nc3nc4ccccc4s3)c2c1	.	.	?	.	?	13µM
O=C(NCC1CCC2(CCN(Cc3cccn3-c3ccc(Cl)cn3)CC2)O1)c1ccccc1 (stereo not given)	/	/	/	/	/	.
Cc1sc2ncnc(NCC3COc4ccccc4O3)c2c1C (stereo not given)	?	.	.	?	?	.
Cc1nc2c(OCc3ccc(OC(F)F)cc3)cccn2c1N(C)C(=O)CCC1CCCC1	?	.	?	?	?	/
Cc1ccccc1OCc1occc1C(=O)Nc1cccc(-n2cnnn2)c1	14µM	.	.	?	/	.

High-throughput results as filed in PubChem.
